Screens: PubChem BioAssay, The Scripps Research Institute Molecular Screening Center
TEAD-YAP inh: TEAD-YAP interaction inhibition, primary screen, TEAD-YAP interaction inhibitor project, luminescence, HEK-TIYL cells. TEAD-Gal4/YAP UAS-luciferase luminescence. inhibition, % at 9.12 µM. hit rate 1.4% among 640,000; in the data active = inhibition above about 32%;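 note: 0% = median of test compound wells and 100% = reference inhibitor wells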
FBW7 act: FBW7 E3 ligase activators, primary screen, biochemical, AlphaScreen, human; F-box/WD repeat-containing protein 7 (Homo sapiens), Q969H0; AlphaScreen FBW7–phospho-cyclin E peptide binding, activator screen; normalized activity (activation), % at 26.1 µM; hit rate 0.13% among 650,000; AID 1259310, 2017; in the data active = normalized activity above about 1.9%;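 note: purified mutant Fbw7 with reduced substrate affinity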
GPR151 activ: activators of human GPR151, primary screen, cell-based, PathHunter beta-arrestin, luminescence. activation, % at 11.2 µM. AID 1508602, 2020. hit rate 1% among 650,000. PathHunter beta-arrestin GPR151 cells; in the data active = activation above about 4.9%;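 note: 0% = median of compound wells and 100% = cells with positive control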
MITF primary: MITF inhibitors, primary screen, biochemical, AlphaScreen, human | AlphaScreen MITF homodimerization, bead proximity signal | inhibition, % at 2.6 µM | hit rate 0.91% among 650,000 | AID 1259374, 2018; in the data active = inhibition above about 50%;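 note: 0% = vehicle wells with protein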
Target sequence (O75030 whole entry, looked up): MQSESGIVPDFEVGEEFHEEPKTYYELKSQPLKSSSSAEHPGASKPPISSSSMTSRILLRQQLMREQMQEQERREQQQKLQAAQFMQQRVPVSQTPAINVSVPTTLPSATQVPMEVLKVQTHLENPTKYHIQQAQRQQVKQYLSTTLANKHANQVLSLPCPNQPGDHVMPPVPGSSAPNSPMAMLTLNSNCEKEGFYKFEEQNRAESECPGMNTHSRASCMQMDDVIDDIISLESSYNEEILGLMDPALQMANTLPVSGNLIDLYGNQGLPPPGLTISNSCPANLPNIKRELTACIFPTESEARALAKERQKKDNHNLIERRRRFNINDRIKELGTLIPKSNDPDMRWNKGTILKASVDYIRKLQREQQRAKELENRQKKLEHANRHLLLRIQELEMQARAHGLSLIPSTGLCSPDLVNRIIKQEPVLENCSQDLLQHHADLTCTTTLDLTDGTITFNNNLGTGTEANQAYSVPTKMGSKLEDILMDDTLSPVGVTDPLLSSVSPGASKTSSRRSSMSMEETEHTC
Active calls of the source: *; ! = a repeat was not active. Sampled rows, rich in hits. Any-hit rate of the full collection: about 3.5%.

SMILES	TEAD-YAP inh	FBW7 act	GPR151 activ	MITF primary
COc1ccc(/C(N)=N/OC(=O)C(C)Oc2ccccc2C)cc1OC (stereo not given)	-6	0	0	-10
CC(=O)Nc1cnc(NC(=O)c2ccc(Cl)cc2)cc1C	52*	0	0	-2
CC(C)N(CCNc1ncnc2nc(Nc3ccccc3)[nH]c12)C(C)C	-7	0	-2	5
CCc1ccc(C2C(C(=O)OC(C)C)=C(C)NC3=C2C(=O)CC(c2cccs2)C3)s1 (stereo not given)	-8	0	1	2
CNS(=O)(=O)c1ccccc1Nc1cc(Nc2ccc3c(c2)CCC(=O)N3)ncc1C(F)(F)F	93*	0	0	-5
O=C(NCc1ccccc1Cl)c1ccc2c(=O)n(CCc3ccccc3)c(=S)[nH]c2c1	-5	0	0	-6
O=C(N/N=C/c1ccc(O)c2ncccc12)c1ccc(F)cc1	27	0	0	113*
Cc1ccc(N/C(N)=N/c2nc(C)cc(N3CCCC3)n2)c(C)c1	34*	0	1	4
CC(=O)c1ccc(C(=O)N2CCOc3ccc(CN4CCN(C(C)=O)CC4)cc3C2)cc1	5	2.3*	0	5
Cc1cc(N/N=C/c2ccc(O)cc2O)nc(-c2ccccc2O)n1	43*	0	-1	3
c1ccc2c(c1)Cc1cc3ccccc3nc1-2	47*	0	-9	10
O=C(COc1ccc(Br)cc1Br)Nc1cccc(O)c1	69*	0	3	2
CCCCNC(=O)CCC(=O)N1CC(C)Oc2ccccc21 (stereo not given)	-7	0	3	9
CCOc1ccc2ccccc2c1C(=O)NCc1cccs1	2	1	-1	9
Cc1ccc(CN2CCN(/N=C/c3ccc(O)c(O)c3)CC2)cc1	6	-1	1	55*
Brc1ccc(-c2cn3c4ccccc4nc3n2CCCNC2CCCCC2)cc1	4	6.2*	0	-1
COC(=O)CSc1nnc(-c2ccncc2)n1Cc1ccco1	8	0	0	-8
C[C@H]1O[C@@H](O[C@H]2[C@@H](O)C[C@H](O[C@H]3[C@@H](O)C[C@H](O[C@H]4CC[C@]5(C)C6CC[C@]7(C)[C@@H](C8=CC(=O)OC8)CC[C@]7(O)C6CC[C@@H]5C4)O[C@@H]3C)O[C@@H]2C)C[C@H](O)[C@@H]1O (stereo not given in full)	99*	0	4	24
COc1ccccc1N1CCN(C(=O)CSc2nc3ccccc3c(=O)n2CCC(=O)NC2CCCCC2)CC1	46*	0	2	-9
Oc1c(I)cc(I)c2cccnc12	52*	0	0	14
CC(=O)Nc1ccccc1N(C)S(=O)(=O)c1ccc(C)cc1	51*	0	0	-5
CCCC1CCC(C2=N/C(=C/c3ccc(N(C)C)cc3)C(=O)O2)CC1 (stereo not given)	10	0	0	3
Cc1cccc(NC(=O)CSCc2n[nH]c(=O)[nH]2)c1C	-2	0	0	-9
Cc1ccccc1CNC(=O)Cn1c2ccccc2c2nc(=O)cc(C)n21	-6	1	-1	16
COCc1cc(C)nc(SCC(=O)NCc2ccccc2)c1C#N	7	0	0	4
SMILES	TEAD-YAP inh	FBW7 act	GPR151 activ	MITF primary
Cc1ccc(CN2CCC3(CC2)CC3C(=O)N2CCN(Cc3ccccc3)CC2)s1 (stereo not given)	5	0	-1	-9
Cc1noc(C)c1CC(=O)N1CCOc2ccc(C(O)c3ccccn3)cc2C1 (stereo not given)	-4	0	0	8
CCOc1ccc(C2C(C(=O)OC)=C(C)NC3=C2C(=O)CC(c2ccc(OC)c(OC)c2)C3)cc1OC (stereo not given)	41*	0	-1	-1
COc1ccc(C(=O)COC(=O)c2ccc3c(c2)S(=O)(=O)c2ccccc2C3=O)cc1	-2	0	0	1
COc1ccc(S(=O)(=O)Nc2cc(F)ccc2C)cc1	52*	0	-1	5
CCc1ccc2[nH]c3nc(N/N=C/c4ccc(O)cc4)nnc3c2c1	-5	0	2	-2
Cc1ccc(-c2cnc3ccc(N[C@H](CO)C(C)C)nn23)cc1	17	0	2	-14
Cc1ccnc(SCc2nc3ccc(Cl)cn3c2Br)n1	-40	0	-1	7
CC(=O)NC1=NN(C(C)=O)C(C)(c2cccc(OC(C)=O)c2)S1 (stereo not given)	64*	0	1	0
O=c1cc(Nc2ccc3c(c2)OCCO3)[nH]c(=O)n1-c1ccc(Cl)cc1	-5	0	0	-3
COc1ccc(C2CC(c3c(O)cc(C)oc3=O)=Nc3ccccc3S2)cc1O (stereo not given)	62*	0	-2	7
COc1ccc(-c2cn3cc(-c4cccc([N+](=O)[O-])c4)nc3n2C)cc1	98*	0	-7	2
Cc1cc([N+](=O)[O-])nn1CC(=O)Nc1cccc(F)c1C#N	36*	0	0	6
O=C(Nc1ccc(F)cc1)c1cccc(S(=O)(=O)N2CCCc3ccccc32)c1	40*	0	1	9
COc1ccccc1C(=O)Nc1nc2ccccc2s1	95*	0	-11	6
Cc1cc(Nc2ccc(N3CCOCC3)cc2)nc(N2CCc3ccccc3C2)n1	41*	0	2	19
Cc1ccc2nc(SCC(=O)Nc3ncc(C)s3)c(C#N)cc2c1	-73	3.8*	0	7
Cc1cccc(Oc2nc3c(C)cccn3c(=O)c2/C=C(\C#N)C(=O)N2CCOCC2)c1	36*	0	0	16
O=C(NC1=NCCS1)c1cc2cc(Br)ccc2oc1=O	10	0	0	8
Cc1ccc(C)n1-c1ccc(C(=O)O)cc1O	-10	-1	-1	62*
S=C(Nc1ccc(Cl)cc1)Nc1ccccn1	-27	0	0	1
O=C(Nc1nonc1-c1nc2ccccc2n1CCOC(=O)c1ccc(F)cc1)c1ccc(F)cc1	3	0	-1	1
Cc1ccc(-c2nnc(Nc3ccccc3)o2)cc1	44*	0	-10	5
COc1ccc(-c2nsc3c(N4CCN(C)CC4)ncnc23)cc1	38*	0	0	-8
CNC(=O)N(C1=NCC(C)S1)c1cccc(Cl)c1 (stereo not given)	40*	0	-1	9
SMILES	TEAD-YAP inh	FBW7 act	GPR151 activ	MITF primary
O=C(Nc1ccc2oc(-c3ccc(I)cc3)nc2c1)c1ccc2c(c1)OCCO2	-17	0	-1	-10
Cc1ccc(C)c(/C=C2\SC(N)=NC2=O)c1	-7	0	0	-2
Cc1nc2ncnn2c(NCCc2ccccc2)c1C	42*	1	-1	17
COCCCNCCOc1ccc(OCc2ccccc2)cc1	-22	0	-2	47
O=C(NCCCc1cccnc1)c1ccc(-n2cc(NC(=O)C3CCOC3)cn2)cc1 (stereo not given)	32*	0	-1	16
Cc1cc(/C=c2\sc3nc4ccccc4n3c2=O)c(C)n1-c1ccc(F)cc1	32*	0	-1	-12
O=C1C(N2CCCCC2)=C(N2CCCCC2)C(=O)c2ccccc21	-2	-1	-3	-7
O=[N+]([O-])c1ccccc1/C=C/CN1CCSCC1	-6	0	1	40
CCOc1cc(CO)c(Br)cc1OCc1ccc([N+](=O)[O-])cc1	4	1	1	0
CC1=CC(=O)C(N2CCC(Cc3ccccc3)CC2)=CC1=O	4	0	-2	60*
COc1ccc([N+](=O)[O-])cc1NC(=O)CC1SCC(C(=O)O)NC1=O (stereo not given)	-3	0	-1	1
CN1CC[C@@H](Oc2ccnc(C(=O)Nc3ccc4[nH]ncc4c3)c2)C1	66*	0	0	11
